In PubChem BioAssay (NCATS):
Several values for one entry are separate records, joined by “and”; a condition that tells them apart may be missing. Equal values may be shown once. Inconclusive results are not listed. Entries that show only a call come without a potency. A structure can be active in one record and inactive in another. Activity calls are given as the source filed them. The call rests on the fitted dose curve; in most records, active means well fitted inhibition curve with a large enough effect; inconclusive means small, poorly fitted or top-dose-only effect; inactive means no such curve, though single readings can be large or run the other way.

target: M-phase phosphoprotein 8 (Homo sapiens) (UniProt Q99549); test: qHTS Validation Assay for Inhibitors for MPP8 Chromodomain Interactions with Methylated Histone Tails (AID 488949); details: AlphaScreen MPP8 binding to H3K9me3 peptide; series mostly up to 57.1 µM; further: nearly all actives have a fitted effect of over 55% in size
Sequence (Q99549 whole entry, looked up): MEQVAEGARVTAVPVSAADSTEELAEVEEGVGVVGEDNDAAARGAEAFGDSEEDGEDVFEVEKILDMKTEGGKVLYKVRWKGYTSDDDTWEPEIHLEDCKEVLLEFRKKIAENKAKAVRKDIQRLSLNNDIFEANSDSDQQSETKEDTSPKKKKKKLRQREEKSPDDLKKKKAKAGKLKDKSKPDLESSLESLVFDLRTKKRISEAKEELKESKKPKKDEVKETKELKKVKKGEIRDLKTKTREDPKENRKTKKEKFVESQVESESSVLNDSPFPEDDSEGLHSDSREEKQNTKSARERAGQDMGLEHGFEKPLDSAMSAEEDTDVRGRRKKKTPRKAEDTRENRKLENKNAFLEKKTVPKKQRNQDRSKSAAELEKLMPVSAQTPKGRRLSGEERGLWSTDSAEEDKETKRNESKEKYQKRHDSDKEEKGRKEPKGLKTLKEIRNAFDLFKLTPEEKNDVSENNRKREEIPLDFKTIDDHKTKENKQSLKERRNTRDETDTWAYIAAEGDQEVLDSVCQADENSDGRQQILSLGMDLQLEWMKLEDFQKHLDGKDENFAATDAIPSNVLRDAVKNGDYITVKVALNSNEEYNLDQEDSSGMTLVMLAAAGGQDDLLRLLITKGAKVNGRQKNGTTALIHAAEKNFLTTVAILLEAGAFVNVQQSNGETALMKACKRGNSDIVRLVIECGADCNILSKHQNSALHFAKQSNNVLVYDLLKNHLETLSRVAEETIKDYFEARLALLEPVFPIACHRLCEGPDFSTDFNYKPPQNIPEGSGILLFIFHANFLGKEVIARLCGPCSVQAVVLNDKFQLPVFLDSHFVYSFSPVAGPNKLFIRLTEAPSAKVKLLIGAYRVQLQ
Outline: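 Chemiluminescent proximity assay: histidine-tag capture via nickel acceptor beads, biotin peptide via streptavidin donor beads. Protein and peptide each at 50 nM, pH 7.4, with 30 min incubations at room temperature for complex formation, compound exposure and bead binding.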
Potency means the concentration at half of the fitted maximal effect.

**Q.** Which Potency does the source give for CCCC[N+]1(C)C2CC(OC(=O)[C@H](CO)c3ccccc3)CC1C1OC12 (some centres not stated) here?
**A.** The Potency was “inactive”.

**Q.** CC(N)Cc1c[nH]c2ccc(O)cc12 (configuration not stated) was tested. Which Potency did it give?
**A.** The Potency was “inactive”.

**Q.** With COc1ccc2c(c1)[C@@]13CCCC[C@H]1[C@@H](C2)NCC3 as the molecule, how does the Potency read?
**A.** Its Potency is “inactive”.

**Q.** With O=c1c2ccccc2[se]n1-c1ccccc1 as the molecule, how does the Potency read?
**A.** The Potency was 5.01 µM (active) and 2.99 µM (active).

**Q.** For c1ccc2cc(CC3=NCCN3)ccc2c1, which Potency is on record?
**A.** Its Potency is “inactive”.

**Q.** For Ic1ccccc1CNC1C2CCN(CC2)C1C(c1ccccc1)c1ccccc1 (configuration not stated), which Potency is on record?
**A.** Its Potency is “inactive”.

**Q.** Which Potency does the source give for OCc1cnc[nH]1 here?
**A.** The Potency was “inactive”.

**Q.** CC(C)NP(=O)(NC(C)C)OP(=O)(NC(C)C)NC(C)C was tested. Which Potency did it give?
**A.** Its Potency is “inactive”.

**Q.** Which Potency does the source give for C=CCN(C1=NCCN1)c1c(Cl)cccc1Cl here?
**A.** Its Potency is “inactive”.

**Q.** C[N+]1(C)CCc2cc3c(cc2[C@H]1[C@@H]1OC(=O)c2c1ccc1c2OCO1)OCO3 was tested. Which Potency did it give?
**A.** The Potency was “inactive”.

**Q.** With N#CC(C#N)=Cc1cc(O)c(O)c(O)c1 as the molecule, how does the Potency read?
**A.** The Potency was 39.8 µM (active).

**Q.** For COc1ccc2c(c1)/C(=C/c1cnc[nH]1)C(=O)N2, which Potency is on record?
**A.** Its Potency is 44.7 µM (active) and inactive.

**Q.** How did the Potency turn out when COc1ccc(CNC(=O)/C=C/c2ccc3[nH]cc(CCN(C)C)c3c2)cc1 was run?
**A.** Its Potency is “inactive”.

**Q.** With CO[C@H]1CC=C2CCN3CCC4=C(CC(=O)OC4)[C@]23C1 as the molecule, how does the Potency read?
**A.** Its Potency is “inactive”.

**Q.** CCCCCCCCCCCCCC(=O)O[C@@H]1[C@@H](C)[C@@]2(O)[C@@H](C=C(CO)C[C@@]3(O)C(=O)C(C)=C[C@@H]23)C2C(C)(C)[C@@]21OC(C)=O (some centres not stated) was tested. Which Potency did it give?
**A.** The Potency was “inactive”.

**Q.** Which Potency does the source give for Oc1ccc2c3c1O[C@H]1c4[nH]c5ccccc5c4C[C@@]4(O)C(C2)N(CC2CC2)CCC314 (some centres not stated) here?
**A.** Its Potency is “inactive”.

**Q.** Which Potency does the source give for CN1CC[C@@]2(C)c3cc(O)ccc3N(C)C12 (some centres not stated) here?
**A.** Its Potency is “inactive”.
